Most compounds without a hit are left out; they make up all but 2.4% or so of the library.
FEN1 inh = qHTS Assay for the Inhibitors of Human Flap endonuclease 1 (FEN1) | actives 0.35% (n = 390,000) | P39748 | Recombinant FEN1 flap cleavage, fluorescence, 15 min | Potency, µM (doses to about 114 µM), without a hit: at the top dose activity change, negative = inhibition, actives largely listed as inhibitors; further: on the % scale 0 is the no-effect control and ±100 the full control effect; nearly all actives have a fitted effect of over 65% in size
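Potency values derive from four-parameter Hill fits of normalized qHTS data. The reaction used 10 nM FEN1 preincubated 15 min at room temperature with compound, then 50 nM DNA substrate, read at 0 and 15 min.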
POLB inh = qHTS Assay for Inhibitors of DNA Polymerase Beta; Pol beta primer extension/strand displacement, fluorescence kinetic; Potency, µM (top dose mostly 114 µM), without a hit: top-dose activity change, negative = inhibition, most hits filed as inhibitors; actives 1.3% (n = 340,000); further: on the % scale 0 is the no-effect control and ±100 the full control effect
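Human Pol beta at 10 nM; strand-displacement substrate 50 nM final. Compound exposure 15 min at room temperature before start, reaction 10 min at room temperature.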
POLH inh = qHTS for Inhibitors of Polymerase Eta. DNA polymerase eta (Homo sapiens), Q9Y253. recombinant Pol eta, fluorescent DNA replication assay. Potency, µM (top dose mostly 114 µM), for inactives: at the highest dose activity change, negative = inhibition, usual class: inhibitors. actives 1.2% (n = 390,000); further: on the % scale 0 is the no-effect control and ±100 the full control effect
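Pol eta at 10 nM preincubated with compounds 15 min at room temperature; reaction started with fluorescent substrate (50 nM final) and read kinetically at 0 and 10 min.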
WRN helicase inh = qHTS for Inhibitors of WRN Helicase. actives 0.46% (n = 360,000). Potency, µM (titrated, usually from 114 µM), without a hit: at the top dose activity change, negative = inhibition, actives largely listed as inhibitors. WRN helicase unwinding, fluorescent forked duplex, kinetic. Bifunctional 3'-5' exonuclease/ATP-dependent helicase WRN (Homo sapiens), Q14191; further: on the % scale 0 is the no-effect control and ±100 the full control effect; nearly all actives have a fitted effect of over 55% in size
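Kinetic red-fluorescence monitoring (525/598 nm) tracks WRN helicase activity after 100 nM fluorophore-quencher forked duplex and 2 mM ATP are added to 20 nM enzyme pretreated 15 min at room temperature with compound.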
Pol kappa inh = qHTS for Inhibitors of Polymerase Kappa; DNA polymerase kappa (Homo sapiens), Q9UBT6; Potency, µM (doses to about 107 µM), inactives show at the top dose activity, negative = inhibition, actives largely listed as inhibitors; AID 588579, 2011; purified Pol kappa, fluorescent DNA synthesis assay, 10 min; actives 0.53% (n = 400,000); further: on the % scale 0 is the no-effect control and ±100 the full control effect
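Inhibition of 10 nM Pol kappa is measured by a fluorescent read-out at 0 and 10 min following addition of 50 nM substrate (final), with a 15-min room-temperature compound preincubation.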
Pol iota inh = qHTS for Inhibitors of Polymerase Iota; Pol iota fluorescent replication assay, 10 min; Potency, µM (highest dose often 115 µM), without a hit: at the highest dose activity, negative = inhibition, hits mostly inhibitors; actives 1% (n = 390,000); AID 588590, 2011
Target sequence (Q9UNA4 whole entry, looked up): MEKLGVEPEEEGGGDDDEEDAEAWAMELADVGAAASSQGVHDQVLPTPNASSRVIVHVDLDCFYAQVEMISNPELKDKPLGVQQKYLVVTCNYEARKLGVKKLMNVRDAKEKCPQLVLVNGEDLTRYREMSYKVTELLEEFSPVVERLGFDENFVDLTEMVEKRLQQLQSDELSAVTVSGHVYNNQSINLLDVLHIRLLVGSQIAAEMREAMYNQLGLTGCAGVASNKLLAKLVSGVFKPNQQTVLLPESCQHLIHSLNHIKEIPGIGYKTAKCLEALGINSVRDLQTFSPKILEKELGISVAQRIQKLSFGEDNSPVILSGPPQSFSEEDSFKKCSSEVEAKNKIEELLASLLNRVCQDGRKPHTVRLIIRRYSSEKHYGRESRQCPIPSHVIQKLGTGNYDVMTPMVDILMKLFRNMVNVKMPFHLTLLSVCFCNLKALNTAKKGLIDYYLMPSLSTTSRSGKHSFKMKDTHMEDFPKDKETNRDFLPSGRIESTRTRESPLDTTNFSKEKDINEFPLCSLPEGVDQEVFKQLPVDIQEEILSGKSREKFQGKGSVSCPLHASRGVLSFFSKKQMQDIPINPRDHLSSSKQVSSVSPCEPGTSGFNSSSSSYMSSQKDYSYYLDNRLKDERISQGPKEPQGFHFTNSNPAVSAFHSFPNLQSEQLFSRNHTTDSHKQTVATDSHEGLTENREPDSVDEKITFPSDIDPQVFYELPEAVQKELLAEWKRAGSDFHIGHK
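Fluorescent replication assay read twice, at 0 min and 10 min after adding 50 nM (final) substrate. Enzyme (10 nM) and compounds were first incubated 15 min at room temperature; enzyme-free buffer wells were negative controls.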
* marks the source's active call; other numbers are inactive results; ? = inconclusive; . = no result shown; ! = not active in a repeat; [ ] = another dose, or the depositor's remark. The call rests on the fitted dose curve; in most records, active means well fitted curve in the direction sought with a large enough effect; inconclusive means small, poorly fitted or top-dose-only effect, or another doubt; inactive means no such curve, though single readings can be large; an effect the other way counts as inactive or inconclusive. Potency means the concentration at half of the fitted maximal effect.

SMILES | FEN1 inh | POLB inh | POLH inh | WRN helicase inh | Pol kappa inh | Pol iota inh
O=C(COc1ccc(Cl)cc1Cl)Nc1ccc(C(=O)Nc2ccccc2C(=O)O)cc1 | -18% | 32µM* | 8% | -29% | -33% | ?
COc1ccc(NC(=O)C(=O)NCC(c2cccnc2)N2CCc3ccccc3C2)cc1 (configuration not stated) | -20% | -3% | -16% | . | -5% | 6%
CCCn1c(SCC(=O)Nc2nnc(-c3ccccc3)s2)nnc1-c1ccccn1 | -13% | 22µM* | ? | -9% | -10% | ?
Cc1c(Br)cc(C(=O)NCc2ccco2)c(C)c1C | 12% | 22µM* | ? | -10%[57.1 µM] | -27% | ?
CCc1ccccc1NC(=O)Cn1nnc(C(=O)NCc2cccs2)c1N | -7% | ? | ? | -18% | -13% | ?
O=C1CCCC(O)=C1N=Nc1c(Cl)cc(C(F)(F)F)cc1Cl | -25% | ? | -17% | 79µM* | ? | 79µM*
CC[C@]12c3[nH]c4cc(-c5ccco5)ccc4c3CCN1C(=O)[C@@H](CC(=O)NCC13CC4CC(CC(C4)C1)C3)C[C@@H]2C(=O)N1CCN(C(=O)c2ccco2)CC1 | 4% | . | -13% | 4%[11.6 µM] | -26% | 28µM*
COc1ccc(-c2cc(C(F)(F)F)n3nc(C)c(-c4ccccc4)c3n2)cc1OC | 2% | 36% | -3% | . | 5% | 5%
C1=Cc2ccccc2/C1=C\c1cc[cH-]c1.[Fe+2].c1cc[cH-]c1 | 13µM* | . | . | . | 1.1µM* | 1.8µM*
CC1(C)CC(=O)C2=C(C1)N(c1ccc(F)cc1)C(N)=C(C#N)C2c1cccs1 (configuration not stated) | -18% | 18% | -9% | -22% | -20% | 9%
O=Cc1ccc(F)c([B-](F)(F)F)c1 | -13% | . | -7% | -6% | -11% | -11%
COc1cc(/C=N/Nc2ccc(Cl)c(C(=O)O)c2)ccc1OC(=O)c1ccc(F)cc1 | ? | -9% | 79µM* | -13%[11.6 µM] | -32% | ?
COc1ccc(NC(=O)CSc2oc(-c3cccs3)nc2S(=O)(=O)c2ccc(Br)cc2)c(OC)c1 | 18% | ? | ? | . | 0% | 42%
O=C(O)COc1ccccc1C1Nc2ccccc2-c2nnc(SCc3ccc(Cl)cc3)nc2O1 (configuration not stated) | -19% | 2.5µM* | -5% | . | -19% | -7%
CC1=C(c2ccc(C(C)C)cc2)S(=O)(=O)NC1=NCc1ccc(Cl)cc1 | 8% | 10% | 3% | . | -6% | -27%
Cc1ccc(S(=O)(=O)c2c(N)n(/N=C/c3ccco3)c3nc4ccccc4nc23)cc1 | -16% | 14% | -13% | -7% | -7% | -6%
Cc1cccc(-c2cc3c(nn2)-c2ccccc2C3=O)c1 | -19% | 7% | -12% | -35% | -12% | 35%
COc1ccc(Cl)cc1NC(=O)C1CCN(S(=O)(=O)c2ccc(F)cc2)CC1 | ? | 17% | -16% | . | -38% | 89µM*
CN(C)c1ccc(/C=C/c2nc3ccccc3c(=O)n2-c2ccc(C(=O)O)cc2)cc1 | -4% | -1% | 25µM* | -5%[11.6 µM] | ? | ?
COc1cccc(CNc2nc(Cl)nc3nc[nH]c23)c1 | 2% | . | . | . | -12% | -13%
COc1cccc(-c2cnc(C(O)c3ccc(Cl)c(Cl)c3)[nH]2)c1 (configuration not stated) | . | . | . | -5% | . | .
Oc1ccc(/C=C/c2cc(O)cc(O)c2)cc1 | -16% | ? | -3%[57.1 µM] | -13% | 14µM*! | ?
O=c1c([N+](=O)[O-])c(O)c2ccccc2n1Cc1ccccc1 | 11µM* | 7% | -12% | -11% | -16% | 6%
COc1ccc(/C=C/C(=O)NC(=S)Nc2ccc(S(=O)(=O)Nc3cc(C)on3)cc2)cc1 | 4% | -15% | ? | -32% | -6% | ?
Nn1c(SCC(=O)NC2CCCCCC2)nnc1-c1ccco1 | . | . | -9% | 5% | . | .
SMILES | FEN1 inh | POLB inh | POLH inh | WRN helicase inh | Pol kappa inh | Pol iota inh
COc1ccc(CNC(=O)c2cc3cc(S(=O)(=O)N4CCCCC4)ccc3n2C)c(OC)c1 | 1% | 3% | -3% | . | -11%[60.1 µM] | 7%
Cc1c(Cl)sn(-c2ccc(Cl)cc2)c1=O | ? | -1% | 5% | 16µM* | -6% | 64%
COc1ccc(OC)c(C2/C(=C(/O)c3ccccc3)C(=O)C(=O)N2Cc2ccco2)c1 (configuration not stated) | 45µM* | 20% | -12% | -1%[57.1 µM] | -3% | 61%
CN=C1SC(CC(=O)NCCc2ccc(OC)c(OC)c2)C(=O)N1C (configuration not stated) | -1% | 1% | 56µM*! | 3% | ? | ?
CSc1nnc2c(n1)OC(c1cccc(O)c1Cl)Nc1ccccc1-2 (configuration not stated) | -7% | -27% | -4% | . | -29% | -8%
CC(=O)Nc1ccc(S(=O)(=O)NCCC(=O)OCC(=O)N2CCN(C(=O)c3ccco3)CC2)cc1 | -2% | 45µM* | ? | ? | -32% | 45µM*
COC1(OC)C=CC(=O)C=C1NC(=O)c1ccccc1OC(C)=O | -4% | . | 6% | . | 4% | 10µM*
Cc1nn(-c2cccc(C(=O)O)c2)c(C)c1[N+](=O)[O-] | 3% | -2% | -4% | -1%[57.1 µM] | -7% | 29%
COc1cccc2c(=O)c3c([nH]c12)OC(C)(C)C3 | 1% | . | -9% | 4% | 0% | 24%
COc1cc(/C=C2/C(=O)NN(c3ccc(Cl)cc3)C2=O)ccc1OC(=O)c1ccco1 | -10% | ? | 28µM* | 40µM* | -22% | -19%
C[C@H](NC(=O)C1CCN(S(=O)(=O)c2ccccc2)CC1)C(=O)NC1CC1 | . | . | -6% | -11% | . | .
Cc1cc(SCC(=O)NC(=O)NCc2ccco2)nc2ccccc12 | 11% | 0% | -16% | -7% | -5% | ?
